Assay results as given in PubChem BioAssay AID488834 (National Center for Advancing Translational Sciences (NCATS), 2010).
Unmarked numbers belong to inactive results. The call rests on the fitted dose curve; in most records, active means well fitted curve in the direction sought with a large enough effect; inactive means no such curve, though single readings can be large or run the other way.

The molecules below were run against Lysosomal alpha-glucosidase (Homo sapiens) (UniProt P10253) (assay: qHTS Assay for Inhibitors and Activators of N370S glucocerebrosidase as a Potential Chaperone Treatment of Gaucher Disease: Alpha-Glucosidase Counterscreen for Probe SAR). Settings: purified human alpha-glucosidase, 4-MU fluorogenic substrate.
Excerpt: NIH Chemical Genomics Center [NCGC] NIH Molecular Libraries Probe Production Centers Network [MLPCN] MLPCN Grant: MH086442-01 Assay Submitter (PI): Wei Zheng Glucocerebrosidase (GC) catalyzes the hydrolysis of beta-glucocerebroside to glucose and ceramide in lysosomes. Mutations in the glucocerebrosidase gene result in Gaucher disease, an autosomal recessive lysosomal storage disorder. Many of the mutations encountered in patients with Gaucher disease are missense alterations that may cause misfolding, decreased stability and/or mistrafficking of this lysosomal protein. […] These inhibitors include iminosugar analogs and three non-iminosugar inhibitors identified from a previous HTS of 62,000 compounds with the wild type recombinant enzyme. However, the enhancement of enzyme activity by the chaperone action of an enzyme inhibitor must be balanced against the direct inhibition of the enzyme. An enzyme activator could also function as a chaperone by binding to the enzyme and helping to correct its misfolding and mistrafficking. While activators for GC have not yet been identified, they may have better therapeutic potential than inhibitors. Therefore the discovery and development of chemical activators may provide a new strategy for the chaperone therapy. To characterize compound selectivity, selected hits from the primary screen were screened against purified alpha-glucosidase, a related sugar hydrolase. Alpha-glucosidase is responsible for hydrolysis of terminal, non-reducing 1,4-linked alpha-D-glucose residues with release of alpha-D-glucose.
NCGC Assay Protocol Summary: This is a fluorogenic enzyme assay with 4-methylumbelliferyl-alpha-D-[…] as the substrate and human alpha-glucosidase as the enzyme preparation. Upon the hydrolysis of this fluorogenic substrate, the resulting product, 1. 4-methyllumbelliferone, can be excited at 365 nm and emits at 440 nm which can be detected by a standard fluorescence plate reader. Data were normalized to the controls for basal activity (without enzyme) and 100% activity (with enzyme). The AC50 values were determined from concentration-response data modeled with the standard Hill equation. Assay buffer: 50 mM citric acid (titrated with potassium phosphate to pH 5.0), 0.005% Tween-20, pH 5.0. (pH 5.0 is an optimal condition for this enzyme assay) 1536-well assay protocol for the human alpha-glucosidase: (1) Add 2 ul/well of enzyme (4 nM final) (2) Add 23 nL compounds in DMSO solution. The final titration was 0.7 nM to 77 uM. (3) Add 1 ul of substrate (400 uM final) (4) Incubate at room temperature for 20 min. (5) Add 2 ul stop solution (1M NaOH and 1M Glycine mixture, pH 10) (6) Detect the assay plate in a ViewLux plate reader (PerkinElmer) with Ex=365 nm and Em=440nm. Keywords: Alpha-glucosidase, Pompe Disease, pharmacological chaperone, chaperone therapy, high throughput screening, alpha-glucosidase inhibitor, MLSMR, MLSCN, NIH Roadmap, qHTS and NCGC

SMILES	max response
O=C(Nc1ccccc1Sc1ccccc1)c1cnn2c1NC(=C1CC1)C=C2C(F)F	-18.1%
C=C1C=C(C(F)F)n2ncc(C(=O)Nc3ccc(C(C)CC)cc3)c2N1 (stereo unspecified)	-2.76%
C#Cc1ccc(NC(=O)c2cnn3c(C)cc(C)nc23)cc1	-2.48%
O=C(Nc1ccccc1Sc1ccccc1)c1cnn2c1NC(=C1CC1)C=C2C(F)(F)F	-11.4%
O=C(NC1CCCCC1)c1cnn2c1NC(=C1CC1)C=C2C(F)F	-3.85%
O=C(Nc1ccc2c(c1)CCC2)c1cnn2c1NC(=C1CC1)C=C2C(F)F	-4.43%
